Here are results for 42 compounds from PubChem BioAssay.

SMILES strings stand for the structures.

For test [1], the target named is PEG-3 (UniProt Q6IN02). Nature of the test: inhibition of PEG-3 promoter-driven reporter – cell-based, HeLa, luciferase, CREF/GAPDH counter-screen panel, dose response (AID 624167). The settings on record: CREF/GAPDH counter-screens; HeLa PEG-Prom luciferase reporter, overnight, run 1, dose range 1, at 100 µM (top of the series) unless noted. For orientation: A counterscreen serves to expose hits that act by an unwanted route or on another target.
Sequence of PEG-3 (Q6IN02 whole entry, looked up): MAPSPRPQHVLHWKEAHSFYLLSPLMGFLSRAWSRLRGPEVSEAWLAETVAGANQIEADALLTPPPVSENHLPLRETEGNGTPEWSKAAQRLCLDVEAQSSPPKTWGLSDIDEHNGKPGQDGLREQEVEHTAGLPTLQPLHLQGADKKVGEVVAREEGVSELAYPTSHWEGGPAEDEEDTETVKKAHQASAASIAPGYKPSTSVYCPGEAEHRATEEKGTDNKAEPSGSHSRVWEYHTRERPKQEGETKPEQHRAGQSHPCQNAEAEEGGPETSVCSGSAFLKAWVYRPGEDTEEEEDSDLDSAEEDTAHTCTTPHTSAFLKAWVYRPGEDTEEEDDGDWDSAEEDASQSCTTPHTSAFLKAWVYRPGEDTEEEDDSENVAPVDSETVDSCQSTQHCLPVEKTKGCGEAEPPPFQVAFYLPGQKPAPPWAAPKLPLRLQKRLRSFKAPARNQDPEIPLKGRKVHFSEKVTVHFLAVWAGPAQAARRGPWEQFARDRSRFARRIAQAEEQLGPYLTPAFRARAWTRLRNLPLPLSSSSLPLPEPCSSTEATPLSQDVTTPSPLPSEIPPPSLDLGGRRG

Test [2] addresses PEG-3 (UniProt Q6IN02). The test is described as above. As to conditions: CREF/GAPDH counter-screens; HeLa PEG-Prom luciferase reporter, overnight, run 2, dose range 1, at 100 µM (top of the series) unless noted.

The inhibition is the change of the read-out against control, counted positive when it falls. For the compound `CC(C)(C)c1ccc(/C=N/Nc2ccc(C(=O)O)cc2)cc1`, the inhibition in test [1] was found to be 89%; in test [2], 98.5%.

As to `CN(C)CCc1cc2c(c3c1ccc1ccccc13)OCO2`, the inhibition in test [1] stood at 98.3%; in test [2], 99.1%.

As to `CCCc1nc(SCC(=O)N2CCCc3ccccc32)c2c(=O)n(C)c(=O)n(C)c2n1`, the inhibition in test [1] was 99.2%; in test [2] it was 96.2%.

For the compound `Cc1c(CCOC(=O)C23CC4CC(CC(C)(C4)C2)C3)sc[n+]1CC(=O)c1ccccc1`, the inhibition in test [1] is 99.3%; in test [2] it was 97.8%.

`COc1ccccc1CNC(=O)c1c(N)n(CCCN2CCOCC2)c2nc3ccccc3nc12`: the inhibition is 99.1% in test [1] and 99% in test [2].

Regarding `CCCCCCC=C1CCC(CN2CCCC2)C1=O` (centres undefined), the inhibition is 98.4% in test [1] and 101% in test [2].

Consider `CCCc1nc2oc3c(NCCCN(C)C)ncnc3c2c2c1CCCC2`, for which the figures for the inhibition in test [1] and in test [2] were 102% and 101%, respectively.

As to `Oc1cccc(C(Nc2nccs2)c2ccc3cccnc3c2O)c1` (centres undefined), the inhibition in test [1] stood at 97.4%; in test [2], 98.7%.

Turning to `C=CCN=C1NN=C(c2cc(C)n(CC=C)c2C)CS1`, the inhibition in test [1] was 93.6%; in test [2], 97.6%.

Turning to `Cc1cc(Cl)n2ncc(-c3ccccc3)c2n1`, the inhibition in test [1] and in test [2] was 102% throughout.

Regarding `CCCCCCOc1ccc(/C(C)=N/NC2=NCCN2)cc1`, the inhibition in test [1] and in test [2] was 101% throughout.

Take `NC(N)=N/N=C/c1cccc(Cl)c1Cl`: the inhibition in test [1] is 97.9%; in test [2] it was 99.4%.

`CC(C)CC(N)c1csc(NC(=O)Nc2ccccc2C(C)(C)C)n1` (centres undefined): the values for the inhibition in test [1] and in test [2] were 102% and 101%, respectively.

For `Cc1ccc(NS(=O)(=O)c2cc3c4c(cccc4c2)C(=O)NC3=O)cc1C`, the results for the inhibition in test [1] and in test [2] were 71.4% and 66.9%, respectively.

Consider `COc1ccc(-c2nc(NC(=O)c3n[nH]c(=O)c4ccccc34)sc2C)cc1`, for which the inhibition turned out to be 14% in test [1] and 30.7% in test [2].

As to `COc1cc(-c2cc(C(=O)Nc3cc(S(=O)(=O)N4CCOCC4)ccc3C)c3ccccc3n2)cc(OC)c1OC`, the results for the inhibition in test [1] and in test [2] were 55.1% and 61.8%, respectively.

On to `COc1ccccc1CN(C)C(=O)c1cc(-c2cc(OC)c(OC)c(OC)c2)nc2ccccc12`, for which the results for the inhibition in test [1] and in test [2] were 83.8% and 84.7%, respectively.

`CN(C)CCNc1ccc2nnn3c4ccc(O)cc4c(=O)c1c23`: the inhibition in test [1] amounted to 102%; in test [2], 98%.

For the compound `O=C(Nc1ccc2oc(-c3ccncc3)nc2c1)c1ccc([N+](=O)[O-])o1`, the results for the inhibition in test [1] and in test [2] were 99% and 101%, respectively.

`O=C(C[C@H]1C[C@H](C(=O)N2CCCCC2)[C@@]2(CCc3ccccc3)c3[nH]c4ccc(Cl)cc4c3CCN2C1=O)NCCc1ccccn1`: the results for the inhibition in test [1] and in test [2] were 94% and 93.1%, respectively.

Regarding `Cc1cccc(N2CCN(C(=O)C3CCN(c4ncnc5c4nc4n5CCCCC4)CC3)CC2)c1C`, the inhibition came to 101% in test [1] and 90.7% in test [2].

Consider `CC(=O)Nc1cccc(NC(=O)c2cc(-c3cccnc3)nc3ccc(Cl)cc23)c1`, for which the inhibition turned out to be 87.9% in test [1] and 97.3% in test [2].

Turning to `CC(NNC(=S)N1CCN(c2ccccn2)CC1)c1nccc2ccccc12` (centres undefined), the inhibition in test [1] is 98.7%; in test [2] it was 99.9%.

Regarding `Cc1nn(-c2ccccc2Cl)c(Cl)c1/C=N/Nc1nc2ccccc2s1`, the inhibition in test [1] worked out at 57.6%; in test [2] it was 47.3%.

For the compound `CCc1ccc(NC(=O)CSc2nc3ccccc3c(=O)n2CCCN2CCC(C)CC2)cc1`, the inhibition in test [1] was 99.2%; in test [2], 101%.

Take `c1ccc(CCCNCCCn2cnc3c(OCc4ccccc4)ncnc32)cc1`: the inhibition stood at 99.5% in test [1] and 101% in test [2].

`Cc1c(C(=O)N2CCN(c3ccc(F)cc3)CC2)sc2ncnc(N3CCN(c4ccccn4)CC3)c12`: the inhibition turned out to be 67.2% in test [1] and 77.6% in test [2].

`COc1cccc(Nc2nc(C(N)C3CCCCC3)cs2)n1` (centres undefined): the inhibition turned out to be 98.9% in test [1] and 102% in test [2].

For `CCCCCc1ccc(OCCCC[n+]2cccc(C)c2)c(CCCCC)c1`, the inhibition in test [1] stood at 98.6%; in test [2], 101%.

With `O=c1[nH]c(=O)n(C2OC(CO)C(O)C2O)cc1F` (centres undefined), the inhibition in test [1] is 68.7%; in test [2], 76.9%.

Consider `N=c1c2c(-c3ccccc3)c(-c3ccccc3)n(Cc3ccccc3)c2ncn1CCO`, for which the inhibition in test [1] was 96.4%; in test [2], 97.6%.

With `O=C(Nc1ccc(-c2cn3ccsc3n2)cc1)c1ccc(F)c(S(=O)(=O)N2CCOCC2)c1`, the inhibition in test [1] is 0.918%; in test [2], -62.2%.

In the case of `COc1ccc(C2c3ccc4ccccc4c3Oc3ncn(CCCO)c(=N)c32)cc1` (centres undefined), the inhibition came to 102% in test [1] and 101% in test [2].

Regarding `O=C(NC(c1ccc(F)cc1)c1ccc2ccccc2n1)C1CCN(Cc2cccc(C(F)(F)F)c2)CC1` (centres undefined), the values for the inhibition in test [1] and in test [2] were 91.2% and 94.1%, respectively.

Consider `CCN1CCc2c(sc(NC(=O)c3ccc(S(=O)(=O)N4CCCCCC4)cc3)c2C(=O)NC)C1`, for which the figures for the inhibition in test [1] and in test [2] were 94.4% and 94.9%, respectively.

For the compound `CCN(c1ccccc1)S(=O)(=O)c1ccc(C(=O)N(CCCN(C)C)c2nc3cc4c(cc3s2)OCO4)cc1`, the inhibition turned out to be 97.6% in test [1] and 99% in test [2].

As for `COc1ccc(C2c3c(ncn(CCCN4CCOCC4)c3=N)Oc3ccc4ccccc4c32)cc1OC` (centres undefined), the inhibition in test [1] stood at 102%; in test [2] it was 100%.

Regarding `Cc1cc(C(=O)CN2C(=O)c3ccccc3S2(=O)=O)c(C)n1C(C)C`, the figures for the inhibition in test [1] and in test [2] were 101% and 94.7%, respectively.

As for `CCc1cccc(CC)c1NC(=S)NCCc1c(C)[nH]c2ccc(C)cc12`, the inhibition was 89.5% in test [1] and 83.9% in test [2].

Consider `O=C(Sc1cccc2cccnc12)c1ccccc1Br`, for which the inhibition in test [1] amounted to 99.3%; in test [2], 93.8%.

Regarding `Cc1cc(C)c2nc(N(CCCN(C)C)C(=O)c3ccc(S(=O)(=O)N4CCCCCC4)cc3)sc2c1`, the inhibition was 102% in test [1] and 100% in test [2].

For the compound `O=C(CCCN1C(=O)/C(=C/c2cccc(Br)c2)SC1=S)Nc1cccnc1`, the values for the inhibition in test [1] and in test [2] were 101% and 96.5%, respectively.
